This passage reports Potency results from PubChem BioAssay (NCATS).

Molecules are shown by their SMILES. Values joined by “and” are separate entries in the source; they are usually repeats but may differ in a detail not shown here. Identical values can stand only once. Records with an inconclusive call do not appear. A call without a number means that no potency is given here. Active and inactive are the calls of the source. The call rests on the fitted dose curve; in most records, active means well fitted cell-killing curve with a large enough effect; inconclusive means small, poorly fitted or top-dose-only effect, or effect the other way; inactive means no such curve, though single readings can be large or run the other way.
Potency means the concentration at half of the fitted maximal effect.

The test is described as follows: qHTS of pediatric cancer cell lines to identify multiple opportunities for drug repurposing: Confirmatory screen for MG 63 (6-TG R) cells (AID 1347119). Further: nearly all actives have a fitted effect of over 55% in size. The following applies: MG-63 (6-TG resistant) osteosarcoma viability; series mostly up to 45.9 µM. The source says:
Drug repurposing or repositioning has been offered as a strategy for drug development in oncology programs. This approach has special potential for childhood cancers and other rare or orphan diseases, where the expected return on new drug development has been a disincentive to pharmaceuticals.
In this project we exploit the poly-pharmacology of drugs to discover new indications via phenotypic screening of a panel of 19 well-characterized cell lines derived from solid tumors seen in children and adolescents. The goal is to identify approved drugs with previously unrecognized anticancer properties that has the potential to reveal new mechanisms and biological processes involved in carcinogenesis or drug resistance. We employed a titration-based paradigm (quantitative high-throughput screening or qHTS), where all compounds were tested at multiple concentrations for their effect on cell viability. Concentration-response curves (CRCs) were derived directly from the primary screen, and both potency and efficacy values were used to identify compounds with robust bioactivity profiles. We screened the NIH Chemical Genomics Center (NCGC) Pharmaceutical Collection (NPC) and Mechanism Interrogation Plate (MIPE) small molecule collections of approved and investigational compounds against these cell lines; and measured metabolically active cells after 48 hours of compound treatment as a proxy for cell viability.
Assay Submitter: Nathalia J. Martinez, National Center for Advancing Translational Sciences, National Institutes of Health, Rockville, MD, USA; email: natalia.martinez@nih.gov
[1] Shen, M et al. Quantitative high-throughput phenotypic screening of pediatric cancer cell lines identifies multiple opportunities for drug repurposing. Oncotarget 2017 Dec 19;9(4):4758-4772. PMID 29435139.
The cells were obtained from University of North Carolina (UNC), Pediatric Preclinical Testing Program (PPT), and Coriell Institute (CI).
qHTS cell viability assay:
Cells were assayed in growth media at a density of 500-1,000 cells/well. Five microliters of cells were dispensed into 1,536-well, white, solid-bottom, TC-treated plates (Greiner Bio One) using a multidrop dispenser and incubated at 37 degrees C, 5% CO2, under a humidified atmosphere for 5 hours. Twenty-three nanoliters of compounds and controls (neutral control DMSO or positive control bortezomib at final concentration of 2.3 µM) were subsequently transferred by Kalypsys pintool. For primary screens, the MIPE collection was tested at 11-point dilutions (final concentrations range from 0.78 nM to 46 µM) and the NPC collection at 8-point dilutions (final concentrations range from 0.59 nM to 46 µM). Compounds tested in follow-up screens were assayed at 11-point dilutions. Cells were incubated for 48 hours, followed by addition of 3 µL of CellTiter-Glo (Promega). After a 15 min incubation at room temperature, samples were analyzed for luminescence intensity using a ViewLux High-throughput CCD imager equipped with clear filters.
(In general: qHTS replaces the single test concentration by a dilution series.)
For `CC[C@]1(O)C[C@@H]2CN(CCc3c([nH]c4ccccc34)[C@@](C(=O)OC)(c3cc4c(cc3OC)N(C)[C@H]3[C@@](O)(C(=O)OC)[C@H](OC(C)=O)[C@]5(CC)C=CCN6CC[C@]43[C@@H]65)C2)C1`, the Potency was 522 nM (active) and 1.04 µM (active).

Take `C=C1C(=O)[C@@]23C(CC[C@@H]1[C@H]2O)[C@@]12CO[C@]3(O)[C@@H](O)[C@@H]1C(C)(C)CC[C@@H]2O` (stereo partly specified): the Potency was 10.4 µM (active). Consider `N[C@@]1(C(=O)O)CS(=O)(=O)[C@H]2[C@H](C(=O)O)[C@H]21`, for which the Potency was 13.1 µM (active).

`CC1(C)O[C@H]2C[C@@H]3[C@H]4CCC5=CC(=O)C=C[C@]5(C)[C@@]4(F)[C@@H](O)C[C@]3(C)[C@]2(C(=O)CO)O1`: the Potency entry is “inactive”.

In the case of `CC(C)(C(=O)NCC(F)(F)C(F)(F)F)C(=O)N[C@@H]1C(=O)Nc2ccccc2-c2ccccc21`, the Potency entry was “inactive”. Next, `OC[C@H]1O[C@@H](n2cnc3c2NC=NC[C@@H]3O)C[C@H]1O`: “inactive”; `O=C(O)CCC1CCC(c2cc(F)ccc2F)(S(=O)(=O)c2ccc(Cl)cc2)CC1` (stereo unspecified): “inactive”. The result for `COc1cc2ncnc(Nc3ccc(F)c(Cl)c3)c2cc1OCCCN1CCOCC1` reads 67.6 µM (active). Take `COc1ccc(-c2coc3cc(O)cc(O)c3c2=O)cc1`: the Potency entry is “inactive”. Next, `O=C(O)c1ccc(-c2c[nH]c3ncc(-c4ccccc4)cc23)cc1C1CCCC1`: “inactive”; `COc1cc(N2CCC(N3CCN(C)CC3)CC2)ccc1Nc1ncc(Cl)c(Nc2ccccc2S(=O)(=O)C(C)C)n1`: 0.827 µM (active); `Cc1[nH]c(C=C2C(=O)Nc3ccc(S(=O)(=O)Cc4c(Cl)cccc4Cl)cc32)c(C)c1C(=O)N1CCC[C@H]1CN1CCCC1`: 32.9 µM (active). Next, `O=c1[nH]cnc2c1ncn2[C@H]1CC[C@@H](CO)O1`: “inactive”; `O=C1C(Cl)=C(NCCN2CCOCC2)C(=O)c2ncccc21`: 1.04 µM (active); `CC1(C)S[C@H]2[C@H](NC(=O)[C@@H](N)c3ccc(O)cc3)C(=O)N2[C@@H]1C(=O)O`: “inactive”. The result for `COc1ccc(-c2nc(N3CCOCC3)c3sc(CN(C)c4ncc(C(=O)NO)cn4)cc3n2)cn1` reads 0.928 µM (active); that for `CC[C@]1(O)C[C@@H]2CN(CCc3c([nH]c4ccccc34)[C@@](C(=O)OC)(c3cc4c(cc3OC)N(C=O)[C@@H]3C45CCN4CC=C[C@](CC)([C@H]45)[C@@H](OC(C)=O)[C@]3(O)C(=O)OC)C2)C1` (stereo partly specified), “inactive”; that for `O=C1c2ccccc2-[n+]2ccc3c([nH]c4ccccc43)c21`, 3.29 µM (active). Turning to `NC1=N[C@@]2(c3cc(NC(=O)c4ccc(F)cn4)ccc3F)COC[C@@H]2CS1`, the Potency result is “inactive”. Next, `CC1(C)CCC[C@@]2(C)[C@@H]1CC[C@@]1(C)OC(=O)C[C@H]21`: “inactive”; `CC(C)n1nc(-c2ccc3oc(N)nc3c2)c2c(N)ncnc21`: 0.0465 µM (active). On to `CCOc1ccc(Nc2nc(-c3c(C)nc4ccccn34)cs2)cc1`, for which the Potency was 0.104 µM (active). Next, `CCCCCCCCCCCC1=C(O)C(=O)C=C(O)C1=O`: “inactive”. Next, `CN(C)C1CCN(C(=O)c2ccc(NC(=O)Nc3nc(N4CCOCC4)nc(N4CCOCC4)n3)cc2)CC1`: 0.233 µM (active); `CN[C@@H](C)C(=O)N[C@H]1CN(C(=O)CC(C)C)CC[C@H]2CC[C@@H](C(=O)NC(c3ccccc3)c3ccccc3)N2C1=O`: “inactive”; `CO[C@H]1C(=O)[C@]2(C)[C@@H](OC)C[C@H]3OC[C@@]3(OC(C)=O)[C@H]2[C@H](OC(=O)c2ccccc2)[C@]2(O)C[C@H](OC(=O)[C@H](O)[C@@H](NC(=O)OC(C)(C)C)c3ccccc3)C(C)=C1C2(C)C`: 0.0083 µM (active). The result for `CC(=NNC(=S)N1CCC1)c1ccccn1` reads “inactive”; that for `CCc1ccc(OCc2ccccc2C(=O)Nc2ccc3nc(C)cc(N)c3c2)cc1`, 4.14 µM (active); that for `Oc1ccc(C2CCN(c3ccnc4ccccc34)CC2)cc1O`, 2.33 µM (active). Consider `Nc1ncnc2c1ncn2[C@@H]1O[C@@H](CO)[C@H](O)[C@H]1O`, for which the Potency entry is “inactive”. Turning to `CC1(C)CCC(CN2CCN(c3ccc(C(=O)NS(=O)(=O)c4ccc(NCC5CCOCC5)c([N+](=O)[O-])c4)c(Oc4cnc5[nH]ccc5c4)c3)CC2)=C(c2ccc(Cl)cc2)C1`, the Potency result was “inactive”. Next, `COc1cccc(-c2cc(=O)c3ccccc3o2)c1N`: “inactive”; `CC(=O)Oc1cc2c(s1)CCN(C(C(=O)C1CC1)c1ccccc1F)C2` (stereo unspecified): “inactive”; `CC(=O)O[C@]1(C(C)=O)CC[C@@H]2[C@@H]3C[C@H](C)C4=CC(=O)CC[C@]4(C)[C@H]3CC[C@@]21C`: “inactive”. The result for `CO[C@H]1C=CC=C(C)C(=O)NC2=CC(=O)C(NCCN(C)C)=C(C[C@@H](C)C[C@H](OC)[C@@H](O)[C@@H](C)C=C(C)[C@@H]1OC(N)=O)C2=O` reads “inactive”; that for `COc1ncc(-c2ccc3nccc(-c4ccnnc4)c3c2)cc1NS(=O)(=O)c1ccc(F)cc1F`, 0.0037 µM (active).
